Source: PubChem (National Center for Advancing Translational Sciences (NCATS))
Most compounds without a hit are left out; they make up all but 19% or so of the library.
HT1080 IDH1KD tx = qHTS for induction of synthetic lethality in tumor cells producing 2HG: qHTS for the HT-1080-IDH1KD cell line | Potency, µM (titrated, usually from 46.1 µM), for inactives: at the highest dose activity, negative = toxicity, actives largely listed as cytotoxic | hit rate 2% among 360,000 | AID 686971, 2013 | HT-1080 IDH1 knockdown viability, ATP luminescence, 48 h;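 further: potency means the concentration at half of the fitted maximal effect; 0% = DMSO wells and -100% = cell-free medium wells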
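Luminescent ATP read-out (CellTiter-Glo, 10 min at room temperature) after 48 h compound exposure at 37 °C gave viability of IDH1-knockdown HT-1080 cells. Activity was normalised to DMSO and cell-free wells, then fitted as concentration-response curves.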
HT1080-NT tox = qHTS for induction of synthetic lethality in tumor cells producing 2HG: qHTS for the HT-1080-NT fibrosarcoma cell line; HT-1080-NT fibrosarcoma viability, CellTiter-Glo ATP luminescence, 48 h; Potency, µM (titrated, usually from 46.1 µM), for the others: top-dose activity, negative = less viability, hits mostly cytotoxic; hit rate 1.6% among 360,000;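 further: NT is the 2HG producing partner of a matched IDH1 knockdown line; potency means the concentration at half of the fitted maximal effect; 0% = DMSO-treated cells and -100% = media-only wells without cells; nearly all actives have a fitted effect of over 55% in size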
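750 cells/well, RPMI + 5% FBS; 2 h settle, compound pin-transfer, 48 h at 37 degrees C. CellTiter-Glo 10 min RT, luminescence. Normalized to DMSO and media-only wells.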
DT40 TDP1 no CPT = qHTS for Inhibitors of human tyrosyl-DNA phosphodiesterase 1 (TDP1): qHTS in cells in absence of CPT; DT40 Tdp1-/- hTDP1 cells, no CPT, ATP luminescence, 48 h; Potency, µM (top dose mostly 46.2 µM), without a hit: top-dose activity change, negative = growth inhibition, actives largely listed as inhibitors; hit rate 15% among 420,000; further: potency means the concentration at half of the fitted maximal effect; nearly all actives have a fitted effect of over 55% in size
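Seeded 400 DT40-hTDP1 cells/well (vehicle DMSO, no 20 nM CPT); pinned compounds; ≥48 hr at 37 °C; CellTiter-Glo luminescence as viability measure.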
DT40 TDP1 CPT = qHTS for Inhibitors of human tyrosyl-DNA phosphodiesterase 1 (TDP1): qHTS in cells in presence of CPT | hit rate 12% among 420,000 | Potency, µM (titrated, usually from 46.2 µM), inactives show at the top dose activity change, negative = growth inhibition, usual class: inhibitors | AID 686979, 2013 | chicken DT40 Tdp1-/-;hTDP1 cells + 20 nM CPT, ATP luminescence, 48 h; further: potency means the concentration at half of the fitted maximal effect; nearly all actives have a fitted effect of over 55% in size
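Chicken DT40 Tdp1-/- cells complemented with human TDP1, 400 cells/well, exposed to compounds plus 20 nM camptothecin for at least 48 h at 37 C; viability read as ATP content by CellTiter-Glo luminescence.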
IL1B secr inh = qHTS for Inhibitors of Inflammasome Signaling: IL-1-beta AlphaLISA Primary Screen; THP-1 LPS/ATP IL-1B secretion, AlphaLISA, 16 h; active compounds read low; activity change, % at 57.5 µM; hit rate 4.7% among 360,000; AID 743279, 2014; in the data active means activity change below about -50%; inconclusive means mostly about -30% to -49%
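Secreted IL-1B measured by AlphaLISA bead assay after 16 h compound exposure of THP-1 cells; compounds (final up to 57.5 uM) added 1 h before LPS (250 ng/mL) and ATP (1.25 mM) stimulation; lower signal means less secretion.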
* = called active by the depositor; u = inconclusive; x = not tested or not shown. Unless noted, the call rests on the fitted dose curve; in most records, active means well fitted curve in the direction sought with a large enough effect; inconclusive means small, poorly fitted or top-dose-only effect, or another doubt; inactive means no such curve, though single readings can be large; an effect the other way counts as inactive or inconclusive. Unless noted, on the % scale 0 is the no-effect control and ±100 the full control effect.

SMILES | HT1080 IDH1KD tx | HT1080-NT tox | DT40 TDP1 no CPT | DT40 TDP1 CPT | IL1B secr inh
COc1ccc(CCNC/C=C/c2ccccc2)cc1 | -9% | -21% | u | u | -68*
C=CCN(CC=C)Cc1cc(=O)oc2cc(C)ccc12 | 14% | 22% | u | -23% | 7
CC(=O)Nc1cc(O)c2nonc2c1O | x | x | 0.71µM* | 0.63µM* | x
Cn1nnnc1Sc1ncnc2scc(-c3ccccc3)c12 | -23% | -4% | 16µM* | 15µM* | -104*
O=C(c1cccc(F)c1)N1CCCC(C(=O)N2CCCCCC2)C1 (centres undefined) | 0% | -2% | -4% | 0% | -4
Cc1cc2cc(CCNC(=O)c3ccc(C)c([N+](=O)[O-])c3)c(=O)[nH]c2cc1C | 5% | 6% | 13µM* | u | -4
COc1ccccc1OCC(O)CN1C(=O)NC(C)(C)C1=O (centres undefined) | 0% | 7% | u | u | 20
C=CCc1ccc(OCC(O)CN2CCN(Cc3ccc(Cl)cc3)CC2)c(OC)c1 (centres undefined) | 21µM* | 21µM* | 21µM* | u | u
Cc1ccc(Cc2c(-c3ccc(Br)cc3)nc3ccc(Br)cn23)cc1 | -28% | -22% | u | 18µM* | 45
CN(CC(=O)Nc1ccccc1Cl)C(=O)c1cccc(S(=O)(=O)N2CCN(Cc3ccccc3)CC2)c1 | -6% | 21µM* | 9.2µM* | 12µM* | -15
NC(=O)C1CCN(C(=O)NC2CC(=O)N(c3ccc4c(c3)OCCO4)C2)CC1 (centres undefined) | -4% | 0% | 1% | 0% | 18
O=C(Cc1cccc2ccccc12)N/N=C/c1ccc(Sc2nc3ccccc3s2)o1 | -22% | -1% | u | 16µM* | 55
COc1ccc(OCC(=O)Nc2cc(-c3nn(C)c(=O)c4ccccc34)ccc2N2CCOCC2)cc1 | 0% | 15% | u | u | x
CCN(CC)c1ccc(/C=N/NC(=O)c2cc3ccccc3[nH]2)cc1 | u | -28% | u | u | 2
O=C(NCCCc1nc2ccccc2n1Cc1ccc(F)cc1)C1CCCCC1 | x | x | 26µM* | u | x
COc1cc(C2C3=C(COC3=O)Oc3cc4c(cc32)OCO4)cc(OC)c1OC(C)=O (centres undefined) | u | u | 0.65µM* | 0.65µM* | 19
COc1ccc(NC(=O)CCN2C(=O)c3ccncc3C2=O)cc1OC | -1% | u | 1% | 2% | -3
O=C(CN1CCN(S(=O)(=O)c2ccccc2)CC1)Nc1cccc(C(F)(F)F)c1 | -26% | -19% | u | 16µM* | -25
COc1ccc(/C=N/OCC(=O)N2CC3(C)CC2CC(C)(C)C3)cc1 (centres undefined) | 0% | -3% | -14% | -15% | u
O=S(=O)(c1ccc(Cl)cc1)N1CCN(Cc2ccc(O)c3ncccc23)CC1 | u | u | 5.8µM* | 6.5µM* | 38
Cc1cc(Br)cn2c(Cc3ccccc3)c(C3CCCCC3)nc12 | 7% | 2% | 16µM* | 18µM* | 87
CCn1c(=O)n(CC)c2cc(N3CCCC3)c(NC(=O)c3c(F)cccc3F)cc21 | -5% | -1% | 12µM* | u | 20
O=C(O)c1ccc(N/N=C/c2ccnc3ccccc23)cc1 | -6% | -3% | -29% | -29% | u
COCCN1C(=O)c2oc3ccccc3c(=O)c2C1c1ccc(C(=O)OC)cc1 (centres undefined) | -1% | 0% | -4% | -11% | -17
O=C(c1cc(C2CC2)on1)N1CCCC(N2CCN(c3cccc(C(F)(F)F)c3)CC2)C1 (centres undefined) | -20% | -6% | u | u | -58*
Cn1c(Cn2cnc(Cl)c2Cl)nc2ccccc21 | 12% | 11% | -12% | 0% | 14
